Compound activity deposited in PubChem by several laboratories.
MEKK3 PB1 HTS – raises or lowers MEK5 binding to the human MEKK3 PB1 domain; binding response (% of control), % at 10 µM; actives 1.4% (n = 290,000); bead-based flow cytometry, Alexa488-MEK5 binding to MEKK3; actives lie on both sides; 0 = blocked by unlabeled MEK5, 100 = vehicle; AID 1529; Q99759;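 active = binding response more than 3 SD above or below the average of its plate-row segment, actives on both sides; inconclusive = wells at one plate position flagged as instrument error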;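 note: Alexa488 bead fluorescence after subtracting the streptavidin-only scavenger bead signal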
Target sequence (Q99759 whole entry, looked up, the tested form may be a part): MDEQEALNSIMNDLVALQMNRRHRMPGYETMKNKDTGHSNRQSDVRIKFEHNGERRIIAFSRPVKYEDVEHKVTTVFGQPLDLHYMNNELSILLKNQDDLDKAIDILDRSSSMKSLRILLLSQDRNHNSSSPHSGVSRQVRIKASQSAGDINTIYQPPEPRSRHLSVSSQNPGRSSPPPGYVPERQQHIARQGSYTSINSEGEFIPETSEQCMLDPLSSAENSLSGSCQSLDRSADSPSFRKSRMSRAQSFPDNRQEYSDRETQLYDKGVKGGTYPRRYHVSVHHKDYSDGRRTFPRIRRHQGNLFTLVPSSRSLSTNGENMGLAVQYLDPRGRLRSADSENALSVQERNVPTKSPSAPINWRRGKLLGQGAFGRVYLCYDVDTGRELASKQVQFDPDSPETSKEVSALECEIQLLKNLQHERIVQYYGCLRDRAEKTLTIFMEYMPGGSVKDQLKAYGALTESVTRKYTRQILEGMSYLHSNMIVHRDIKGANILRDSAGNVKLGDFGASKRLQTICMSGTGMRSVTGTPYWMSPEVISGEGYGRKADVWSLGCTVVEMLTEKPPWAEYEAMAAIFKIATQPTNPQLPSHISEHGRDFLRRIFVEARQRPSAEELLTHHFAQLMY
dFosB act-1 – activators of mouse delta FosB homodimer; purified delta FosB, TAMRA-CDK5 oligo fluorescence polarization; percent of positive-control signal above neutral wells; activation, % at 25 µM; actives 0.99% (n = 340,000);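 active = mean activation above about 17%, with every replicate also reaching it, limit read from the data, passing the limit was not always enough; inconclusive = only one of the two conditions met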
MEKK2 mut-MEK5 – signal of MEK5 binding to mutant human MEKK2 PB1 domain. percent response, % at 10 µM. actives 0.35% (n = 290,000). AID 1530. bead flow cytometry, Alexa488-MEK5 binding to MEKK2 mutant; in the data active = percent response above about 24%, passing the limit was not always enough
DNA FID counter – counter-screen for HCV NS3 helicase inhibitors: DNA intercalator displacement; DNA fluorescent intercalator displacement, fluorescence; inhibition, % at 7.9 µM; actives 0.17% (n = 290,000); in the data active = inhibition above about 37%;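 note: 0% = vehicle and 100% = reference compound; higher means more ethidium bromide displaced from hairpin DNA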
MEKK2wt PB1 HTS – raises or lowers MEK5 binding to wildtype human MEKK2 PB1 domain; Q9Y2U5; bead flow cytometry, Alexa488-MEK5 binding to MEKK2 WT; actives lie on both sides; binding response (% of control), % at 10 µM; actives 1.1% (n = 290,000); in the data active = binding response below about 67% or above about 130%; inconclusive = no clear call, values can overlap the other calls; inactive = in between
dFosB act-2 – delta FosB (mouse) homodimer activation; activation, % at 24.9 µM; purified delta FosB, TAMRA-CDK5 oligo fluorescence polarization; normalised: neutral wells 0, positive control 100; 2,400 tested, under 10 active; shares compounds with dFosB act-1;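 active = highest replicate activation at or above 34% and every replicate reaching that threshold; inconclusive = meets only one of the two criteria; inactive = meets neither criterion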;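 note: higher polarization means more probe DNA bound by delta FosB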
* hit, by the source's call; ? = inconclusive; / = no result given. Compounds with a hit are over-represented: about 2.9% of the library has one in this group of screens.

SMILES	MEKK3 PB1 HTS	dFosB act-1	MEKK2 mut-MEK5	DNA FID counter	MEKK2wt PB1 HTS	dFosB act-2
Cc1ccc(NC(=O)CCC(=O)NNS(=O)(=O)c2ccc(Cl)cc2)cc1C	99	6	1	-34	99	/
O=C1NC(=O)/C(=C\c2ccc(OCc3cccc([N+](=O)[O-])c3)cc2)N1	97	31*	-9	8	90	8
Cc1ccc(NC(=O)CN2C(=O)N/C(=C/c3ccc4c(c3)OCCO4)C2=O)cc1	101	48*	-6	-10	95	-6
COc1ccc(S(=O)(=O)N2CCN(CC(=O)c3ccc(O)c(O)c3)CC2)cc1	98	-2	2	-16	105	/
Cc1ccc(-n2c(-c3ccc(Br)cc3)c[n+]3c2CCc2ccc4cccnc4c2-3)cc1	105	26*	24	14	153*	?
Cc1ccc2nc(NC(=O)CN3C(=O)C4CC=CCC4C3=O)sc2c1 (configuration not stated)	111	-11	5	4	105	/
Cc1ccc(NC(=O)c2c(C(=O)Nc3ccccc3)sc3nc(C)cc(=O)n23)cc1	94	32*	-8	1	88	-3
CN1/C(=C/C=C(C#N)C#N)C=Cc2ccccc21	103	29*	-2	0	97	3
CC(C)Oc1ccc(CNC(=O)Cn2c(=O)c3cccn3c3cccnc32)cc1	100	30*	2	-35	103	8
COc1ccc(Cc2nc3c4c(ncn3n2)Oc2c(ccc3ccccc23)C4c2ccc(OC)c(OC)c2)cc1 (configuration not stated)	110	32*	0	1	105	4
CCOc1ccccc1CNC(=O)Cn1nc(C)c2c(C)n(-c3ccc(C)cc3)nc2c1=O	96	53*	-8	-32	95	1
O=C(CSCc1ccccc1Cl)Nc1c[nH]c(=O)[nH]c1=O	101	5	-1	-2	101	/
COc1ccc2cc(C)c3nnc(SCC(=O)Nc4cc(OC)c(OC)cc4C(=O)O)n3c2c1	96	0	0	-27	99	/
CCn1c(SCC(=O)Nc2cccc(C)c2)nc2c(c1=O)SC(C)C2 (configuration not stated)	115	-3	10	-11	115	/
O=C(COC(=O)c1cc[n+]([O-])cc1)Nc1cc([N+](=O)[O-])ccc1Cl	/	-2	/	/	/	/
COc1ccc(/C=C2/SC(=O)N(CC(=O)NCCC(C)C)C2=O)cc1OC	90	17*	-14	-3	86	5
COc1cc(OC)c2c(C)cc(=O)oc2c1C(CCN1CCOCC1)c1ccc(N(C)C)cc1 (configuration not stated)	92	-5	5	/	100	/
CSCCC(NC(=O)c1cc([N+](=O)[O-])ccc1Cl)C(=O)O (configuration not stated)	103	5	9	1	88	/
COc1cccc(-c2c(C(=O)N/N=C/c3ccsc3)nnn2-c2nonc2N)c1	104	20*	-4	-13	99	2
CCNC(=O)NC(=O)C(C)OC(=O)C1CCN(S(=O)(=O)c2ccc(C)c(C)c2)CC1 (configuration not stated)	100	-9	-2	-5	100	/
COc1ccccc1N1CCN(Cc2nc(N)nc(Nc3ccc(C)c(Cl)c3)n2)CC1	104	-5	7	-3	117	/
O=C(/C=C/c1cc2c(cc1Br)OCO2)NCc1ccc(F)cc1	103	25*	7	7	107	1
C=CC[C@H](CC(=O)N(CCO)Cc1ccccc1)C(=O)N[C@H](C)COC(=O)[C@@H](CC=C)CC(=O)OC(C)(C)C	/	-7	/	/	/	/
CCOc1ccccc1NC(=S)NCc1cccn1C	96	-5	-3	-7	92	/
CC(C)CN(CC(C)C)S(=O)(=O)N1CCC(C(=O)NC2CCCCCCC2)CC1	79	-6	-5	-3	80	/
SMILES	MEKK3 PB1 HTS	dFosB act-1	MEKK2 mut-MEK5	DNA FID counter	MEKK2wt PB1 HTS	dFosB act-2
O=C(Nc1ccc(OC(F)F)cc1)c1ncc(Cl)c(Cl)c1Cl	103	-4	-2	-3	101	/
Cc1ccc(NNC(=O)C(O)(c2cccc(C(F)(F)F)c2)c2cccc(C(F)(F)F)c2)cc1	101	77*	-4	-4	103	0
COc1ccc(N2CCN(CC(=O)c3ccc(Cl)cc3)CC2)cc1	110	-8	12	-6	109	/
CCCN1CCN(C(=O)c2oc3c(Cl)cccc3c2C)CC1	103	-7	1	-13	101	/
O=C(NCc1ccncc1)Nc1cc(Cl)ccc1Cl	103	-6	6	4	108	/
O=C(Nc1cccnc1Cl)c1cc(-c2ccc(Br)cc2)on1	100	3	0	-3	95	/
O=C(CCN1C(=O)c2ccccc2S1(=O)=O)NCc1ccc(F)cc1	/	-3	/	/	/	/
COc1ccccc1NC(=O)Cn1nnc(C(=O)NCc2cccs2)c1N	103	22*	4	-11	105	-7
CNC(=O)CSc1nc2cccnc2n1-c1ccc(F)cc1	106	0	10	1	107	/
CC(C)(C)CC(=O)NC(=S)NCc1ccco1	104	4	6	-3	107	/
Cc1ccc(O)c(C(=O)c2cc(C#N)c3nc4ccccc4n3c2)c1	104	24*	3	-2	100	8
Cc1cccc(NC(=S)N/N=C/c2ccc(Cl)c([N+](=O)[O-])c2)c1	102	20*	1	-8	104	-2
COc1ccc(C(=O)Nn2c(SCC(=O)N3CCC(C)CC3)nc3ccccc3c2=O)cc1	106	29*	4	-20	96	3
O=C(N/N=C/c1cccnc1)c1cccc(NC(=O)c2ccc(Cl)cc2)c1	83	32*	-17	-12	77	2
Cc1cc(Nc2ccc3c(c2)OCCO3)c2cc(Cl)ccc2n1	89	29*	-3	22	102	-8
c1ccc(Nc2nc(N3CCCCC3)nc(N3CCCCC3)n2)cc1	105	-2	3	-2	106	/
NS(=O)(=O)c1ccc(NC(=O)/C=C/c2cn(-c3ccccc3)nc2-c2cccc(Cl)c2)cc1	102	142*	0	-4	93	2
COc1ccc(CCN2C(=O)C(O)=C(C(C)=O)C2c2ccccc2OC)cc1OC (configuration not stated)	85	-3	-4	-34	90	/
O=C(Nc1cccc(-c2cn3ccccc3n2)c1)c1cc2ccccc2oc1=O	98	61*	-4	6	98	3
COc1ccc(-c2cn[nH]c2-c2ccc(OCc3ccccc3F)cc2O)cc1OC	101	7	-3	-21	96	/
